“And” between values parts separate entries of the source, which are not always exact repeats. Identical values can stand only once. The source made the active and inactive calls.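 How the source made its calls, unless noted: active means compounds whose cell count with miR-34 switched on is under 0.7 times the count with it off; inactive means the rest.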
Tests used:
[1] = compounds altering viability of human ES cells (AID 493140; call rule not given here;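 further: cells exposed to compounds for four days before counting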); conditions: human embryonic stem cell survival screen; stronger effect = higher value
[2] = P. berghei load reduction in hepatocytes – cell-based, HepG2, luciferase luminescence, HepG2 viability, primary screen (AID 624349; in the data active means parasite load remaining mostly below about 12%, no sharp cut-off; inactive means mostly above about 10%;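 further: 100% = mean of DMSO negative control wells on the same plate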); conditions: P. berghei liver stage in HepG2, luciferase luminescence, concentration not given here; parasite load remaining: stronger effect = lower value; viability: measured here: HepG2 viability without parasites
[3] = Wnt pathway potentiators raising nuclear beta-catenin – imaging, WNT3A-conditioned medium, mouse C2C12, NPC library, primary screen (AID 1117326; in the data active means nuclear beta-catenin stimulation mostly above about 4.2%, no sharp cut-off; inactive means mostly below about 10%); conditions: stronger effect = higher value
[4] = stimulators of insulin release from INS-1E, primary screen, cell-based, 5 mM glucose, NPC library (AID 1117329;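 active means compound raises insulin release from rat beta cells at 5 mM glucose, no numeric limit stated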); conditions: rat INS-1E insulin secretion, at 10 µM, stronger effect = higher value
[5] = growth inhibition of GSK3B-pretreated HCT116 cells – cell-based, CellTiter-Glo, 0.2 to 20 µM (AID 1117336;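 active means compounds lowering colon cancer cell viability after pretreatment blocking the GSK3B kinase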); conditions: HCT116 viability after GSK3B inhibitor, at 20 µM, stronger effect = higher value
[6] = inhibition of endothelial tube formation, primary screen, imaging, VEGF stimulated, CD31 staining, tube area, NPC library (AID 1117340;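 active means compound that reduces growth-factor-driven endothelial tube area in a mixed cell culture, no cutoff stated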); conditions: VEGF-stimulated ADSC/ECFC co-culture, at 10 µM, stronger effect = higher value
[7] = GLP1 release stimulators, primary, NCI-H716, NPC library (AID 1117341;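 active means compound raises GLP1 secretion from the human gut endocrine cells, with no numeric limit stated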); conditions: NCI-H716 cells, at 10 µM, stronger effect = higher value
[8] = HCT116 colon cancer cell growth inhibition, primary screen, CellTiter-Glo luminescence, NPC library (AID 1117342;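 active means compounds that lower survival of HCT116 colon cancer cells in the luminescence readout, no numeric limit stated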); conditions: at 20 µM (top of the series)
[9] = reduced SW480 viability measured with CellTiter-Glo, NPC library, primary (AID 1117343;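 active means compounds that lower viability of the colon cancer cells in the luminescence readout, with no numeric limit stated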); conditions: CellTiter-Glo luminescence; at 20 µM (top of the series) unless noted
[10] = NPC library primary testing for decreased DLD-1 cell viability via CellTiter-Glo (AID 1117346;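 active means compounds that lower survival of DLD-1 colon cancer cells in the luminescence readout, no cutoff given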); conditions: DLD-1 viability, CellTiter-Glo luminescence; at 20 µM (top of the series)
[11] = viability loss with induced miR-34 in A549 – imaging, A549 dox-inducible miR-34, nuclei and caspase counts, primary screen (AID 1347080); conditions: A549 miR-34 inducible, Hoechst nuclei count, 48 h
[12] = MELAS cybrid and Rieske KO viability enhancers – cell-based, MELAS cybrids, Rieske KO mouse fibroblasts, CellTiter-Glo, primary screen (AID 1508586;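 active means mean z-score across replicates of 1.96 or higher in either the MELAS or the Rieske mutant cell line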;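 further: z relative to plate mean and SD of compound and empty wells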); conditions: low glucose
[13] = target: NAD(+) hydrolase SARM1 (Homo sapiens) (UniProt Q6SZW1); assay: blocking NAD cleavage by SARM1 SAM-TIR – cell lysate, NAD-Glo luminescence (AID 1508614;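 active means compound whose remaining NAD level is above about 45 nM, limit read from the data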); conditions: SAM-TIR HEK293T lysate NADase, at 1 µM, stronger effect = higher value
[14] = target: Mitogen-activated protein kinase 7 (Homo sapiens) (UniProt Q13164); assay: Gal4-ERK5 driven luciferase induction – cell-based, HTS, primary screen (AID 1508626;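 active means luciferase signal above three times the same-plate solvent-only control wells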;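 further: luciferase driven by Gal4-ERK5 fusion binding five Gal4 sites before minimal TATA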); conditions: HeLa Gal4-ERK5 transactivation, 18 h, at 5 µM, stronger effect = higher value
[15] = stronger effect = lower value, cell number ratio, induced over uninduced
[16] = measured here: relative caspase fold change +Dox/-Dox
[17] = measured here: total cells with miR-34 induction, stronger effect = lower value
[18] = measured here: total cells without miR-34 induction
[19] = MELAS cybrid survival, CellTiter-Glo 48 h, stronger effect = higher value
[20] = Rieske KO mouse fibroblast survival, CellTiter-Glo 72 h

Chain of NAD(+) hydrolase SARM1 (Homo sapiens) (Q6SZW1 whole entry, looked up, the tested form may be a part): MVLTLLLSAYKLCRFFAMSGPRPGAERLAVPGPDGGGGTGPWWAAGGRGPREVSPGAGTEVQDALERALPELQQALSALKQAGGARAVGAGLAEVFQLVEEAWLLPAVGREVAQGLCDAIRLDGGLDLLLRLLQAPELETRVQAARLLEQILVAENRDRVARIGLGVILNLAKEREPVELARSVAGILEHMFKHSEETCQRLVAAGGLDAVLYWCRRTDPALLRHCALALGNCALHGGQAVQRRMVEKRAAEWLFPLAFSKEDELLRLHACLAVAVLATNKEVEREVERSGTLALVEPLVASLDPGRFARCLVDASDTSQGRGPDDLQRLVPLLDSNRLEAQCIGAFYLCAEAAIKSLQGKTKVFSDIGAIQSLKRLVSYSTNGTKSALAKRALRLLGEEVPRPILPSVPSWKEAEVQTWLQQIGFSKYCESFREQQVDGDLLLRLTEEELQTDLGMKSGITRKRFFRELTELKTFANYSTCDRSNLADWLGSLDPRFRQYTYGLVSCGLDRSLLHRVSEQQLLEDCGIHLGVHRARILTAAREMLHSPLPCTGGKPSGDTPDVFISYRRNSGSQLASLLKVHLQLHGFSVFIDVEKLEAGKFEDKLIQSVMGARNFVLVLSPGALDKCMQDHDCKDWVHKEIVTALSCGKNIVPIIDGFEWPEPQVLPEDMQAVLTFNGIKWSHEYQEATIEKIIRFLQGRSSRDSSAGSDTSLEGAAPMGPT
Chain of Mitogen-activated protein kinase 7 (Homo sapiens) (Q13164 whole entry, looked up, the tested form may be a part): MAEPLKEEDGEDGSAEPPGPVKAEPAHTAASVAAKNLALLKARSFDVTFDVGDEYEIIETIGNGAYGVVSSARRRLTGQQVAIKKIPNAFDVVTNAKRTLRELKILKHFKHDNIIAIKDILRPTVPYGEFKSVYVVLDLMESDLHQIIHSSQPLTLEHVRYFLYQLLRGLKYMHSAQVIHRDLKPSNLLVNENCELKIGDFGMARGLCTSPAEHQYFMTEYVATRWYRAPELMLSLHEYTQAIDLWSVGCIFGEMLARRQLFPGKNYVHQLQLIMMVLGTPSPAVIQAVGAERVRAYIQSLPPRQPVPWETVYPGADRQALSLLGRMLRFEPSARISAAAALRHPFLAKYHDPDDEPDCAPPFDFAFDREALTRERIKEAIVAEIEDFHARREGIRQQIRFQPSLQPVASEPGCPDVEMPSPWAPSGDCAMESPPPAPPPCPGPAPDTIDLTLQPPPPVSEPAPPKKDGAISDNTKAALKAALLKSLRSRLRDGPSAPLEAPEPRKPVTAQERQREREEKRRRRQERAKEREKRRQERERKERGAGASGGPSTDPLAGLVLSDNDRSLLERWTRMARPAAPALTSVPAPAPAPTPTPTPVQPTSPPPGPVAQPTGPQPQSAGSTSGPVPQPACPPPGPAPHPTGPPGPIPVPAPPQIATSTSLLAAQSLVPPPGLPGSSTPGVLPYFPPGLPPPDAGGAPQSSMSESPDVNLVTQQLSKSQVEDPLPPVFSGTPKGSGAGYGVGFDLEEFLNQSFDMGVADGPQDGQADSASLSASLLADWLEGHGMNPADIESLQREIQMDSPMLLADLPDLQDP

| Compound | survival [1] | parasite load remaining [2] | viability [2] | nuclear beta-catenin stimulation ([3]; at 10 µM) | nuclear beta-catenin stimulation ([3]; stimulation, at 2 µM) [%] | insulin secretion stimulation [4] | viability decrease [5] | tube area decrease [6] | GLP1 secretion stimulation [7] | inhibition of viability [8] | viability decrease (inhibition) [9] | viability decrease (inhibition) [10] | fold change [11, 15] | fold change [11, 16] | cell count [11, 17] | cell count [11, 18] | z-score [12, 19] | z-score [12, 20] | remaining NAD [13] | luciferase signal [14] |
| --- | --- | --- | --- | --- | --- | --- | --- | --- | --- | --- | --- | --- | --- | --- | --- | --- | --- | --- | --- | --- |
| C[N+]1(C)CCC(=C(c2ccccc2)c2ccccc2)CC1 | 14.4 (inactive) | 49.5% (inactive) and 80.3% (inactive) | 48.7% and 94.9% | 1.1% (inactive) | -1.3 | 3.5% (inactive) | -7.5% (inactive) | 23.2% (inactive) | 0% (inactive) | 7.97% (inactive) | 40.8% (inactive) | -3.1% (inactive) | 0.907 (inactive) and 1.1 (inactive) | 0.619 and 0.415 | 8340 and 8800 | 9190 and 7990 | -0.294 (inactive) and -0.951 (inactive) | -0.199 and -0.0737 | – | – |
| C/C(=C(\CCOP(=O)(O)O)SC(=O)c1ccccc1)N(C=O)Cc1cnc(C)nc1N | 11 (inactive) | 106% (inactive) | 102% | -2.6% (inactive) | -0.9 | 1.6% (inactive) | -1.5% (inactive) | -4.8% (inactive) | -2.7% (inactive) | 4.6% (inactive) | -2.1% (inactive) | -1% (inactive) | 0.873 (inactive) | 1.12 | 8510 | 9750 | 0.178 (inactive) | 0.46 | – | – |
| CCC(=O)c1ccc(O)cc1 | – | – | – | 2.6% (inactive) | -0.5 | 0.1% (inactive) | 8.05% (inactive) | 5.9% (inactive) | -2.3% (inactive) | 16.7% (inactive) | 60.1% (active) | 25.2% (inactive) | 0.903 (inactive) | 0.966 | 7980 | 8840 | – | – | 10 nM (inactive) | – |
| OC[C@@H](O)[C@@H](O[C@@H]1O[C@H](CO)[C@H](O)[C@H](O)[C@H]1O)[C@H](O)[C@@H](O)CO | – | – | – | 2% (inactive) | 0.9 | 2.3% (inactive) | 22.6% (inactive) | -0.6% (inactive) | -0.5% (inactive) | 6.7% (inactive) | 20% (inactive) | 3.4% (inactive) | 0.928 (inactive) | 0.884 | 8700 | 9370 | – | – | 10 nM (inactive) | 56 AU (inactive) |
| CN1CCCC(CC2c3ccccc3Sc3ccccc32)C1 (centres undefined) | 1.75 (inactive) | 16% (inactive) and 60.9% (inactive) | 59.4% and 67.6% | 0.2% (inactive) | 1.3 | 20.3% (active) | 45.1% (inactive) | 54.2% (active) | 20% (active) | 86% (active) | 110% (active) | 77.8% (active) | 0.892 (inactive) | 1.45 | 6900 | 7740 | -0.486 (inactive) | 0.0453 | – | – |
| NS(=O)(=O)c1cc2c(cc1Cl)NC(CC1CCCC1)NS2(=O)=O (centres undefined) | 5.92 (inactive) | 80.8% (inactive) | 73% | -0.9% (inactive) | -1.5 | 4.2% (inactive) | 1% (inactive) | 35.3% (inactive) | 3.4% (inactive) | 1.1% (inactive) | -15.3% (inactive) | -0.6% (inactive) | 0.993 (inactive) | 0.594 | 9530 | 9590 | 0.486 (inactive) | -0.891 | – | – |
| NS(=O)(=O)c1cc(C(=O)O)cc(N2CCCC2)c1Oc1ccccc1 | 11.5 (inactive) | 67.6% (inactive) | 80.6% | 0.5% (inactive) | -0.6 | -1% (inactive) | -7.05% (inactive) | -7% (inactive) | 1.1% (inactive) | 6.7% (inactive) | -4.4% (inactive) | -15.4% (inactive) | 0.92 (inactive) | 0.688 | 8630 | 9380 | -0.17 (inactive) | -0.69 | – | – |
| O=C(O)c1ccc[n+]([O-])c1 | – | – | – | -0.8% (inactive) | 2 | -0.6% (inactive) | -4.35% (inactive) | 11.3% (active) | 0% (inactive) | -1.7% (inactive) | 14.2% (inactive) | -2.85% (inactive) | 0.936 (inactive) | 0.969 | 8660 | 9250 | – | – | 10 nM (inactive) | – |
| CN(C)CCn1nnnc1SCC1=C(C(=O)O)N2C(=O)[C@@H](NC(=O)Cc3csc(N)n3)[C@H]2SC1 | 7.25 (inactive) | 47.4% (inactive) and 69.6% (inactive) | 114% and 74.2% | -1.2% (inactive) | 1.1 | 2.8% (inactive) | 4.6% (inactive) | -30.8% (inactive) | -3% (inactive) | -8.3% (inactive) | 4.5% (inactive) | -6.8% (inactive) | 0.874 (inactive) | 1.13 | 8320 | 9520 | -0.0188 (inactive) | -0.0723 | – | – |
| OC(CCCN1CCCCC1)(c1ccccc1)c1ccccc1 | 12.2 (inactive) | 29.2% (inactive) and 89.1% (inactive) | 45.7% and 89.8% | -0.9% (inactive) | -0.2 | 22% (active) | -9.5% (inactive) | 3.9% (inactive) | -3.3% (inactive) | 6.1% (inactive) | 12% (inactive) | -3.8% (inactive) | 0.908 (inactive) and 0.916 (inactive) | 1.32 and 0.648 | 8770 and 8200 | 9660 and 8950 | -0.227 (inactive) and -0.211 (inactive) | -0.167 and -0.027 | – | – |

Reference: PubChem BioAssay
